Reference: the supplement of paper PMC10849652
Targets with a hit are over-represented here; the source holds about 8,800 in all. About 0.5% of all pairs of compound and target were hits.

Experiments:
Assay in all cases: log2 fold change, soluble protein after heating vs DMSO (PISA); higher = thermal stabilisation; K562 lysate, 10 uM; active = over 0.2 and 3.5 SD of the protein, either way, in both replicates (recomputed)
erlotinib = compound: C#Cc1cccc(Nc2ncnc3cc(OCCOC)c(OCCOC)cc23)c1 [erlotinib]
Method in brief: (§1)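 Quantification was by TMTpro 16plex LC-MS/MS with equalised channel sums, applied to the supernatant after 21,000xg for 90 min. Samples were crude K562 extract at 1 mg/mL protein in PBS pH 7.4 with 1 mM MgCl2, treated with 10 μM compound for 30 min, heated for 3 min across 48°C-58°C, pooled and brought to 0.5% NP-40 at 4°C. Values are log-two fold changes in thermal stability relative to solvent controls, from duplicates.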

[1] = compound: C/C(=N\NC(=O)C1=CC(=CC=C1)S(=O)(=O)N2CCOCC2)/C3=C(C=CC(=C3)Cl)O
Method in brief: as §1

[2] = compound: C1=CC(=CC=C1C2=NC3=C(N2)C=C(C=C3)C(=O)N)OC4=CC=C(C=C4)Cl
Method in brief: as §1

[3] = compound: C1=CC2=C(C=CC(=C2)/C=C\3/C(=O)NC(=NCC4=CC=CS4)S3)N=C1
Method in brief: as §1

[4] = compound: C1=CC2=NC=CN=C2C=C1/C=C/3\C(=O)NC(=O)S3
Method in brief: as §1

[5] = compound: C1=CC=C(C=C1)C2=NC(=C(N2)C3=CC=NC=C3)C4=CC(=C(C=C4)Cl)O
Method in brief: as §1

[6] = compound: C1=CC=C2C(=C1)C3=NNC4=CC=CC(=C43)C2=O
Method in brief: as §1

[7] = compound: C1CCN(C1)C(=O)NC2=CC=CC(=C2)NC3=NC=C(C(=N3)NCCC4=CN=CN4)Br
Method in brief: as §1

[8] = compound: C1CN(CCC1(CC2=CC=C(C=C2)Cl)N)C3=NC=NC4=C3C=CN4
Method in brief: as §1

IRAK-1-4 Inhibitor I = compound: C1COCCN1CCN2C3=CC=CC=C3N=C2NC(=O)C4=CC(=CC=C4)[N+](=O)[O-] [IRAK-1-4 Inhibitor I]
Method in brief: as §1

Measured: log2 fold change

MAD2L1BP isoform 3 (UniProt Q15013)
UniProt Q15013, sequence (Q15013 whole entry, looked up): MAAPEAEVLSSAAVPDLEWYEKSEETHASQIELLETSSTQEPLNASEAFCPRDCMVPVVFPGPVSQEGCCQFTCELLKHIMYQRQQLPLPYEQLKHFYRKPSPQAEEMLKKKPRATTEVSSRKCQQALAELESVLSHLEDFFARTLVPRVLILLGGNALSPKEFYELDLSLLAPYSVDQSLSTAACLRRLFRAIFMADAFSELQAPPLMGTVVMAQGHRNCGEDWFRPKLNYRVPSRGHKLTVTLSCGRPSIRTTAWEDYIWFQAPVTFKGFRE
inactive: erlotinib 0.067 | [1] -0.081 | [2] 0.002 | [3] 0.078 | [4] -0.015 | [5] 0.005 | [6] 0.063 | [7] -0.029 | IRAK-1-4 Inhibitor I -0.002
active: [8] 0.263

MED13L (UniProt Q71F56)
inactive: erlotinib 0.048 | [1] -0.049 | [2] 0.03 | [3] 0.024 | [4] 0.034 | [5] -0.014 | [6] -0.035 | [7] 0.024 | [8] 0.013 | IRAK-1-4 Inhibitor I 0.061

MORC2 (UniProt Q9Y6X9)
UniProt Q9Y6X9, sequence (Q9Y6X9 whole entry, looked up): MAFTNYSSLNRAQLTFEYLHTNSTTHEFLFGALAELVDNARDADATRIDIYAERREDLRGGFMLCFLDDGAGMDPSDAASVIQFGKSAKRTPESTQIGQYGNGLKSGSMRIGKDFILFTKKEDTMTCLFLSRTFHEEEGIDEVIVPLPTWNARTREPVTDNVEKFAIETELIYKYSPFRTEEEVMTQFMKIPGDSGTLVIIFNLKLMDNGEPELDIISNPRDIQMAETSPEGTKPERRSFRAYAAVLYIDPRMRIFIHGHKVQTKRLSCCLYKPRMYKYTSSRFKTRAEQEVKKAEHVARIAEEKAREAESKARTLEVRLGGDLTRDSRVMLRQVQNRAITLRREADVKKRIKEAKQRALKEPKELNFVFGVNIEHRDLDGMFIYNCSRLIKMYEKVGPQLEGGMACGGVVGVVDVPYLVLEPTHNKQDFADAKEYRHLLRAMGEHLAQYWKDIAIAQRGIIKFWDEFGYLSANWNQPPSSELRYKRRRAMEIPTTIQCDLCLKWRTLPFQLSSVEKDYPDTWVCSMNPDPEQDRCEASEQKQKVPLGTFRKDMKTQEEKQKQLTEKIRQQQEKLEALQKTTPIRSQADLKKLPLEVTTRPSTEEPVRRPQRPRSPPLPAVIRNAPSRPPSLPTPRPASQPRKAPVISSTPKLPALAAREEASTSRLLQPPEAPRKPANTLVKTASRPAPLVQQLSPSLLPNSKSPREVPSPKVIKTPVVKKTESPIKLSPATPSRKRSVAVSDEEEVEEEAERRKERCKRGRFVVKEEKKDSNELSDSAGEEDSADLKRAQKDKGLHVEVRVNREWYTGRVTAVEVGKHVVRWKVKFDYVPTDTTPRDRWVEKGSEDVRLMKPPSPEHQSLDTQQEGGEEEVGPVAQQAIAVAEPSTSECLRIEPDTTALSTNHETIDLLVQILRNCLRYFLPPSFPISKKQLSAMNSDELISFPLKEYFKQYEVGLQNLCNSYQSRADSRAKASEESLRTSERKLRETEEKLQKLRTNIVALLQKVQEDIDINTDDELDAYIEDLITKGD
inactive: erlotinib 0.039 | [1] -0.05 | [2] -0.002 | [3] 0.015 | [4] -0.016 | [5] -0.001 | [6] -0.033 | [7] 0.006 | [8] -0.023 | IRAK-1-4 Inhibitor I 0.034

LUC7L (UniProt Q9NQ29)
UniProt Q9NQ29, sequence (Q9NQ29 whole entry, looked up): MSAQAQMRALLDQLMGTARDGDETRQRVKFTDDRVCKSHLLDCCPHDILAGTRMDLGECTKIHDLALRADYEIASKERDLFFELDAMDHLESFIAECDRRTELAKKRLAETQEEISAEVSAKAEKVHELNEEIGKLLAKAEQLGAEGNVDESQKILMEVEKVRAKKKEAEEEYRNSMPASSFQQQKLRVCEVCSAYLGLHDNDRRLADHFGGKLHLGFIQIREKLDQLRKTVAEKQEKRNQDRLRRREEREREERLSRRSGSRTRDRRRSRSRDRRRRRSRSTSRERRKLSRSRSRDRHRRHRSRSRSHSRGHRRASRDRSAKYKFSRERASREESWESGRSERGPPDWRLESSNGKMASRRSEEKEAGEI
inactive: erlotinib -0.024 | [1] 0.021 | [2] -0.097 | [3] 0.015 | [4] -0.067 | [5] -0.023 | [6] 0.01 | [7] -0.02 | [8] -0.004 | IRAK-1-4 Inhibitor I -0.026

MED10 (UniProt Q9BTT4)
UniProt Q9BTT4, sequence (Q9BTT4 whole entry, looked up): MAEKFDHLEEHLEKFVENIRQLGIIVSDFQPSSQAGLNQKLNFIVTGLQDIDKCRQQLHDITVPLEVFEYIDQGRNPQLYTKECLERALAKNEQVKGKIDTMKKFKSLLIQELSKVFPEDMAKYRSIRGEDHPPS
inactive: erlotinib 0.049 | [1] -0.077 | [2] 0.044 | [3] 0.028 | [4] -0.149 | [5] -0.015 | [6] 0.029 | [7] 0.102 | [8] 0.101 | IRAK-1-4 Inhibitor I -0.022

MAP4K2 (UniProt Q12851)
inactive: erlotinib 0.001 | [1] -0.202 | [2] -0.082 | [3] -0.195 | [4] 0.05 | [5] -0.057 | [6] 0.355 | [7] 0.288 | [8] -0.205 | IRAK-1-4 Inhibitor I -0.046

MAP2K7 isoform 4 (UniProt O14733)
UniProt O14733, sequence (O14733 whole entry, looked up): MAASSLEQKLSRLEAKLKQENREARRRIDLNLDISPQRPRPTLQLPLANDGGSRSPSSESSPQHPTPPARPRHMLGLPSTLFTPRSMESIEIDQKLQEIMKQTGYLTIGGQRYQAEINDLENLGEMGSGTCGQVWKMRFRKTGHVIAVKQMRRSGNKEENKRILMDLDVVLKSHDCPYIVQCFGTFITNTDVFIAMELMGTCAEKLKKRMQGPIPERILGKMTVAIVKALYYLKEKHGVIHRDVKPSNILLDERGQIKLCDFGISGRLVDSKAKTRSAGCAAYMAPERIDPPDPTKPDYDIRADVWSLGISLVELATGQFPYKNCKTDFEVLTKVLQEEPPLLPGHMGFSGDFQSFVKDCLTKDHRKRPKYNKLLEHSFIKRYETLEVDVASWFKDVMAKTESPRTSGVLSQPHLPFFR
active: [6] 0.586
inactive: erlotinib -0.042 | [1] -0.034 | [2] 0.037 | [3] 0.091 | [4] 0.241 | [5] 0.044 | [7] -0.106 | [8] 0.078 | IRAK-1-4 Inhibitor I -0.123

LYRM4 (UniProt Q9HD34)
UniProt Q9HD34, sequence (Q9HD34 whole entry, looked up): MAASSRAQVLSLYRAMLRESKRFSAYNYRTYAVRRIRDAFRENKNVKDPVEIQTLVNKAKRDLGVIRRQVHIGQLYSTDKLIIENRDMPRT
inactive: erlotinib -0.009 | [1] 0.016 | [2] 0.02 | [3] -0.117 | [4] -0.017 | [5] -0.011 | [6] -0.002 | [7] -0.02 | [8] 0.06 | IRAK-1-4 Inhibitor I 0.005

LYN (UniProt P07948)
inactive: erlotinib 0.054 | [1] -0.047 | [2] 0.026 | [3] -0.011 | [4] -0.07 | [5] -0.022 | [6] 0.025 | [7] 0.07 | [8] -0.042 | IRAK-1-4 Inhibitor I 0.487

MAP2K3 isoform 3 (UniProt P46734)
UniProt P46734, sequence (P46734 whole entry, looked up): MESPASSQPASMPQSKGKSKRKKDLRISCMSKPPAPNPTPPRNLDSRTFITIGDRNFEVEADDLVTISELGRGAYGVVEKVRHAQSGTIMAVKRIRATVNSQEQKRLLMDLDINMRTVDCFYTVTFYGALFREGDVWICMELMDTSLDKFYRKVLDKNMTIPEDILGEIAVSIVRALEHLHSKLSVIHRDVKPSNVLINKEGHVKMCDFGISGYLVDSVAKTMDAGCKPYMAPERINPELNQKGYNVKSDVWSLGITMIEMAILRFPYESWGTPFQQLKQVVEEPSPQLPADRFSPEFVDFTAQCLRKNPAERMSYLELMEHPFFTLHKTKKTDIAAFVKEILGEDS
inactive: erlotinib 0.048 | [1] 0.061 | [2] 0.03 | [3] -0.063 | [4] 0.03 | [5] -0.037 | [6] 0.119 | [7] -0.006 | [8] 0.129 | IRAK-1-4 Inhibitor I 0.03

MFF isoform 2 (UniProt Q9GZY8)
inactive: erlotinib 0.006 | [1] -0.056 | [2] 0.021 | [3] -0.009 | [4] -0.014 | [5] -0.035 | [6] -0.005 | [7] 0.024 | [8] 0.037 | IRAK-1-4 Inhibitor I 0.018

MARK1 (UniProt Q9P0L2)
inactive: erlotinib 0.105 | [1] 0.006 | [2] -0.018 | [3] 0.029 | [4] -0.01 | [5] -0.001 | [6] -0.26 | [7] -0.255 | [8] -0.111 | IRAK-1-4 Inhibitor I -0.045

MAPK3 (UniProt P27361)
inactive: erlotinib 0 | [1] 0.02 | [2] 0 | [3] -0.025 | [4] 0.031 | [5] 0.01 | [6] 0.052 | [7] 0.021 | [8] 0.055 | IRAK-1-4 Inhibitor I 0.049

LUZP1 (UniProt Q86V48)
inactive: erlotinib -0.074 | [1] -0.06 | [2] -0.033 | [3] 0.027 | [4] -0.028 | [5] -0.009 | [6] 0.031 | [7] -0.009 | [8] 0.009 | IRAK-1-4 Inhibitor I 0.085

MED8 isoform 2 (UniProt Q96G25)
inactive: erlotinib 0.017 | [1] 0.007 | [2] -0.001 | [3] 0.021 | [4] 0.027 | [5] 0.008 | [6] 0 | [7] 0.014 | [8] 0.088 | IRAK-1-4 Inhibitor I -0.005

MLLT11 (UniProt Q13015)
UniProt Q13015, sequence (Q13015 whole entry, looked up): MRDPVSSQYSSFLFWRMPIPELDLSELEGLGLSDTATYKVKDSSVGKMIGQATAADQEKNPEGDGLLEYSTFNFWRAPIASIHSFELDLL
inactive: erlotinib 0.053 | [1] -0.018 | [2] -0.271 | [3] 0.063 | [4] -0.038 | [5] -0.018 | [6] -0.054 | [7] -0.372 | [8] 0.111 | IRAK-1-4 Inhibitor I 0.044

MMS19 isoform 8 (UniProt Q96T76)
UniProt Q96T76, sequence (Q96T76 whole entry, looked up): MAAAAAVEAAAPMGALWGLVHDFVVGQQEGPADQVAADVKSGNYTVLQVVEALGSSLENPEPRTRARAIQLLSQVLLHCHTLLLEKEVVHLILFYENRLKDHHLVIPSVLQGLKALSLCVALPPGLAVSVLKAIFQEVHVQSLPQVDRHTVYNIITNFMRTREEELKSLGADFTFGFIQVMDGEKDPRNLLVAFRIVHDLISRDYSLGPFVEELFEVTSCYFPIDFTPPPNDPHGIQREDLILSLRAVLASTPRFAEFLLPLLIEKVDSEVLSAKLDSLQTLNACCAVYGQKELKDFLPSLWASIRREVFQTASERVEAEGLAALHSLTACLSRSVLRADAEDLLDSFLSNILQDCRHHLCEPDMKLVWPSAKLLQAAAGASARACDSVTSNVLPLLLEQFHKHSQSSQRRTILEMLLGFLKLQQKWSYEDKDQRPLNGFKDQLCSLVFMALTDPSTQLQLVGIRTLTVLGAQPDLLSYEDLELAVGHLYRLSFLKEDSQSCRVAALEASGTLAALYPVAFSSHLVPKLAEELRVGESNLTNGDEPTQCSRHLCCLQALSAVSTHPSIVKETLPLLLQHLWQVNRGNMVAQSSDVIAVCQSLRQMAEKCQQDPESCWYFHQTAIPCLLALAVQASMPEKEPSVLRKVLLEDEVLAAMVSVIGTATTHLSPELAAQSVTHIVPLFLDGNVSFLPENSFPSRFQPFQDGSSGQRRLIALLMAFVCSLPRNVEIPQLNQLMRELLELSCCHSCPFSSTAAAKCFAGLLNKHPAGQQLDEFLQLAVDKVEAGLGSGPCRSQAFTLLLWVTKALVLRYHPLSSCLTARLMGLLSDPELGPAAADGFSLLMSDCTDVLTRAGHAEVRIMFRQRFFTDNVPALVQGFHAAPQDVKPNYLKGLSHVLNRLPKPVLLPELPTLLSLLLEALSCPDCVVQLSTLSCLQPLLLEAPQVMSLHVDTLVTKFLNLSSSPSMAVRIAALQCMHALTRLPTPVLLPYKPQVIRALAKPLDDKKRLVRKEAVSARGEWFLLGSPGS
inactive: erlotinib 0.026 | [1] -0.019 | [2] -0.016 | [3] -0.02 | [4] -0.009 | [5] 0.011 | [6] -0.099 | [7] 0.01 | [8] 0.034 | IRAK-1-4 Inhibitor I 0.004

KIF21A isoform 5 (UniProt Q7Z4S6)
inactive: erlotinib -0.025 | [1] 0.022 | [2] -0.002 | [3] 0.01 | [4] -0.013 | [5] -0.016 | [6] -0.034 | [7] -0.009 | [8] 0.01 | IRAK-1-4 Inhibitor I -0.002

KNOP1 (UniProt Q1ED39)
UniProt Q1ED39, sequence (Q1ED39 whole entry, looked up): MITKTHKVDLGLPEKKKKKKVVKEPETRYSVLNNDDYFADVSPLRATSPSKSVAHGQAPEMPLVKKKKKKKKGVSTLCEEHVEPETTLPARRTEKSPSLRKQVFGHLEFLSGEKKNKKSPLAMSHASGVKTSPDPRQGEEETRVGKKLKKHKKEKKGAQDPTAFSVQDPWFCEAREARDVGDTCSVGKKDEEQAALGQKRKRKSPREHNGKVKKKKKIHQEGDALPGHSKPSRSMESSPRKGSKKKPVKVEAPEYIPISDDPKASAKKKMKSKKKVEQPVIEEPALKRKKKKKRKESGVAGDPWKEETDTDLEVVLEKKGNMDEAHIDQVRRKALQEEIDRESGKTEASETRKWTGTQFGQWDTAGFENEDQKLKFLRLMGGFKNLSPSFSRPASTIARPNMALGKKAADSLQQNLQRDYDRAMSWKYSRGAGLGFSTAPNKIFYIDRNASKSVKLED
inactive: erlotinib -0.018 | [1] -0.011 | [2] -0.006 | [3] -0.176 | [4] 0.019 | [5] 0.008 | [6] 0.109 | [7] -0.128 | [8] 0.118 | IRAK-1-4 Inhibitor I 0.123

KIF2C (UniProt Q99661)
inactive: erlotinib 0.019 | [1] 0.033 | [2] -0.008 | [3] -0.01 | [4] -0.008 | [5] 0.002 | [6] -0.033 | [7] 0.015 | [8] -0.006 | IRAK-1-4 Inhibitor I -0.019

MAPK6 (UniProt Q16659)
inactive: erlotinib -0.004 | [1] 0.036 | [2] 0.019 | [3] 0.006 | [4] 0.015 | [5] 0.001 | [6] 0.069 | [7] 0.068 | [8] 0.015 | IRAK-1-4 Inhibitor I -0.027

KRIT1 (UniProt O00522)
inactive: erlotinib 0.071 | [1] 0.061 | [2] 0.043 | [3] -0.074 | [4] 0.177 | [5] 0.038 | [6] -0.034 | [7] -0.042 | [8] 0.043 | IRAK-1-4 Inhibitor I -0.073

LAP3 (UniProt P28838)
inactive: erlotinib -0.034 | [1] 0.08 | [2] 0.082 | [3] -0.022 | [4] 0.013 | [5] -0.026 | [6] -0.017 | [7] 0.027 | [8] 0.008 | IRAK-1-4 Inhibitor I 0.061

MAPKAPK2 (UniProt P49137)
inactive: erlotinib -0.047 | [1] 0.041 | [2] 0 | [3] 0.192 | [4] 0.003 | [5] 0.013 | [6] 0.026 | [7] -0.02 | [8] 0.018 | IRAK-1-4 Inhibitor I -0.017

MAPK1 (UniProt P28482)
inactive: erlotinib -0.021 | [1] -0.017 | [2] 0.001 | [3] 0.001 | [4] -0.016 | [5] -0.003 | [6] 0.065 | [7] 0.017 | [8] 0.009 | IRAK-1-4 Inhibitor I -0.009

METTL2A (UniProt Q96IZ6)
UniProt Q96IZ6, sequence (Q96IZ6 whole entry, looked up): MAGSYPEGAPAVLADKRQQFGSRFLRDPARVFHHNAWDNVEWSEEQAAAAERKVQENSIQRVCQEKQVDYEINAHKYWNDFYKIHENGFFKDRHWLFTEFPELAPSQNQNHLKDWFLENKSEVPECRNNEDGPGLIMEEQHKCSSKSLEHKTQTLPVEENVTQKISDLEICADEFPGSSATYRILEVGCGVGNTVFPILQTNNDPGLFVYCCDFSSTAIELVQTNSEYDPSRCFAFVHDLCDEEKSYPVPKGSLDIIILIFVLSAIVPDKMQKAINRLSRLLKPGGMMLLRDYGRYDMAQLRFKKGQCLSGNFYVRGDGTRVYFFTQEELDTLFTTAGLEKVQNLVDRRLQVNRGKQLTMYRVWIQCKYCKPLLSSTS
inactive: erlotinib 0.023 | [1] -0.009 | [2] -0.026 | [3] 0.037 | [4] 0 | [5] -0.018 | [6] -0.026 | [7] 0.002 | [8] 0.166 | IRAK-1-4 Inhibitor I 0.042

MAP2K1 (UniProt Q02750)
inactive: erlotinib 0.016 | [1] 0.04 | [2] -0.026 | [3] -0.02 | [4] -0.012 | [5] -0.006 | [6] 0.188 | [7] 0.105 | [8] 0.077 | IRAK-1-4 Inhibitor I 0.011

MAST2 (UniProt Q6P0Q8)
inactive: erlotinib 0.044 | [1] -0.054 | [2] 0.142 | [3] 0.003 | [5] -0.03 | [6] 0.099 | [7] 0.038 | [8] -0.046 | IRAK-1-4 Inhibitor I 0.073
active: [4] -0.588

MPZL1 (UniProt O95297)
inactive: erlotinib -0.057 | [1] 0.068 | [2] -0.036 | [3] 0.003 | [4] -0.042 | [5] 0.017 | [6] -0.005 | [7] 0.015 | [8] -0.04 | IRAK-1-4 Inhibitor I 0.015

MIF (UniProt P14174)
UniProt P14174, sequence (P14174 whole entry, looked up): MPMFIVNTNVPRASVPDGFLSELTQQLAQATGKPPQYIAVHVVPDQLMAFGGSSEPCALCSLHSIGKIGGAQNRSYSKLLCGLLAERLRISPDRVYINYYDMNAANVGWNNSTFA
inactive: erlotinib 0.006 | [1] 0.003 | [2] -0.021 | [3] -0.045 | [4] -0.007 | [5] -0.009 | [6] 0.047 | [7] -0.023 | [8] 0.032 | IRAK-1-4 Inhibitor I 0.058

LRWD1 (UniProt Q9UFC0)
inactive: erlotinib -0.031 | [1] -0.002 | [2] 0.031 | [3] 0.032 | [4] 0.057 | [5] 0.016 | [6] -0.014 | [7] 0.002 | [8] 0.03 | IRAK-1-4 Inhibitor I -0.02
